Drawing on PubChem BioAssay (EPA / NIEHS), this text covers outcome and AC50 for three compounds.

Details in all cases: mRNA level, 48 h; actives raise or lower the signal
Read-out in test [1]: adenosine kinase (ADK) gene, ADK (gene 132)
In words: LTEA_HepaRG_ADK: Life Technologies and Expression Analysis (LTEA) Assay for adenosine kinase (ADK) gene using HepaRG (AID 2283471). In outline: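 Read-out is ADK transcript level measured by qRT-PCR and normalised to three housekeeping genes. Cells are human HepaRG, dosed for 48 h at up to 100 uM in 0.5% DMSO. Gain or loss of signal is fitted against DMSO controls.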

Read-out in test [2]: Alpha-fetoprotein (AFP) gene, AFP (gene 174)
Nature of the test: LTEA_HepaRG_AFP: Life Technologies and Expression Analysis (LTEA) Assay for Alpha-fetoprotein (AFP) gene using HepaRG (AID 2283472). In outline:
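AFP transcript measured by TaqMan qRT-PCR with three housekeeping genes for normalization, after 48 h chemical treatment of HepaRG cells (top 100 uM, half-log steps, 0.5% DMSO). Gain or loss fitted against vehicle.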

Read-out in a further test: BCL2L11 (gene 10018)
Nature of the test: LTEA_HepaRG_BCL2L11: Life Technologies and Expression Analysis (LTEA) Assay for Bcl-2 (BCL2L11) gene using HepaRG (AID 2283473). The gist of the method: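 Differentiated human HepaRG cells were exposed 48 h in serum-free induction medium to eight half-log concentrations up to 100 uM in 0.5% DMSO, in duplicate. BCL2L11 mRNA was quantified by TaqMan qRT-PCR, normalized to ACTB, GAPDH and POLR2A; induction or repression fitted versus DMSO.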

Read-out in test [3]: Apolipoprotein A-V (APOA5) gene, APOA5 (gene 116519)
In words: LTEA_HepaRG_APOA5: Life Technologies and Expression Analysis (LTEA) Assay for Apolipoprotein A-V (APOA5) gene using HepaRG (AID 2283474). The gist of the method:
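Differentiated HepaRG cells in serum-free induction medium, exposed 48 h in duplicate to eight half-log concentrations topping at 100 uM (0.5% DMSO). APOA5 mRNA by Fluidigm TaqMan qRT-PCR, normalized to ACTB, GAPDH and POLR2A; bidirectional fit versus DMSO.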

Read-out in test [4]: Apoptosis regulator Bcl-2 (Homo sapiens) (UniProt P10415)
Nature of the test: LTEA_HepaRG_BCL2: Life Technologies and Expression Analysis (LTEA) Assay for Bcl-2 gene using HepaRG (AID 2283475). In outline:
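qRT-PCR of BCL2 transcript, normalized to three housekeeping genes (ACTB, GAPDH, POLR2A), after 48 h chemical exposure of HepaRG cells; concentrations top 100 uM with half-log dilutions, 0.5% DMSO vehicle, duplicates; changes up or down fitted relative to vehicle.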

Read-out in test [5]: Bcl-2 (BID) gene, BID (gene 637)
Nature of the test: LTEA_HepaRG_BID: Life Technologies and Expression Analysis (LTEA) Assay for Bcl-2 (BID) gene using HepaRG (AID 2283476). The gist of the method: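 Duplicate 48 h treatments of HepaRG cells in serum-free induction medium spanned 100 uM downward in half-log steps, 0.5% DMSO. Transcript change quantified by qRT-PCR against three housekeeping genes, fitted up or down versus DMSO.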

Read-out in another test: Caspase-3 (Homo sapiens) (UniProt P42574)
Nature of the test: LTEA_HepaRG_CASP3: Life Technologies and Expression Analysis (LTEA) Assay for cysteine-aspartic acid protease (CASP3) using HepaRG (AID 2283477). In outline:
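Differentiated HepaRG cells, plated 48 h, were treated in duplicate in serum-free induction medium for 48 h with eight half-log concentrations up to 100 uM in 0.5% DMSO. CASP3 mRNA measured by qRT-PCR, normalized to ACTB, GAPDH, POLR2A.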

Read-out in test [6]: Cytochrome P450 (CYP24A1), CYP24A1 (gene 1591)
In words: LTEA_HepaRG_CYP24A1: Life Technologies and Expression Analysis (LTEA) Assay for Cytochrome P450 (CYP24A1) using HepaRG (AID 2283478). The gist of the method:
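HepaRG cells plated 48 h, then exposed in duplicate in serum-free induction medium for 48 h to 8-point half-log series from 100 uM in 0.5% DMSO. CYP24A1 mRNA by Fluidigm qRT-PCR, normalized to ACTB, GAPDH, POLR2A; bidirectional fit versus DMSO.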

Read-out in test [7]: Cytochrome P450 (CYP1A2), CYP1A2 (gene 1544)
In words: LTEA_HepaRG_CYP1A2: Life Technologies and Expression Analysis (LTEA) Assay for Cytochrome P450 (CYP1A2) using HepaRG (AID 2283479). The gist of the method: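 Differentiated human HepaRG cells in serum-free induction medium exposed 48 hours in duplicate to 8 half-log concentrations from 100 uM, 0.5% DMSO. CYP1A2 mRNA quantified by qRT-PCR, normalized to ACTB, GAPDH and POLR2A; bidirectional fitting versus DMSO.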

Read-out in test [8]: cysteine-aspartic acid protease (CASP8), CASP8 (gene 841)
Nature of the test: LTEA_HepaRG_CASP8: Life Technologies and Expression Analysis (LTEA) Assay for cysteine-aspartic acid protease (CASP8) using HepaRG (AID 2283480). In outline:
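qRT-PCR readout of CASP8 mRNA, normalized to three housekeeping genes, after 48 h chemical exposure of HepaRG cells; 8-point half-log series, top 100 uM, 0.5% DMSO vehicle. Bidirectional curve fitting against DMSO baseline.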

Read-out in test [9]: Cytochrome P450 (CYP2B6), CYP2B6 (gene 1555)
In words: LTEA_HepaRG_CYP2B6: Life Technologies and Expression Analysis (LTEA) Assay for Cytochrome P450 (CYP2B6) using HepaRG (AID 2283481). In outline:
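Differentiated human HepaRG cells in serum-free induction medium, dosed in duplicate for 48 h over 8 half-log concentrations topping at 100 uM (0.5% DMSO). CYP2B6 mRNA measured by TaqMan qRT-PCR, normalized to ACTB, GAPDH, POLR2A; bidirectional fit versus DMSO.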

Read-out in test [10]: Cytochrome P450 2C19 (Homo sapiens) (UniProt P33261)
Nature of the test: LTEA_HepaRG_CYP2C19: Life Technologies and Expression Analysis (LTEA) Assay for CYP2C19 using HepaRG (AID 2283482). The gist of the method: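 Differentiated HepaRG cells in serum-free induction medium exposed 48 h in duplicate, 8 concentrations from 100 uM by half-log steps in 0.5% DMSO. CYP2C19 mRNA measured by TaqMan qRT-PCR, normalized to ACTB, GAPDH, POLR2A. Bidirectional fit versus DMSO.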

Read-out in the next test: CYP2C8 (gene 1558)
Nature of the test: LTEA_HepaRG_CYP2C8: Life Technologies and Expression Analysis (LTEA) Assay for CYP2C8 using HepaRG (AID 2283483). The gist of the method: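 HepaRG (human liver line), 48 h chemical exposure, 8-pt half-log series from 100 uM, 0.5% DMSO vehicle. Readout: CYP2C8 transcript by qRT-PCR, housekeeping-normalized. Bidirectional fit vs DMSO baseline.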

Read-out in the next test: CYP2C9 (gene 1559)
Nature of the test: LTEA_HepaRG_CYP2C9: Life Technologies and Expression Analysis (LTEA) Assay for CYP2C9 using HepaRG (AID 2283484). The gist of the method:
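HepaRG, 48 h dosing, 8-pt half-log series, top 100 uM, 0.5% DMSO vehicle. Read-out: CYP2C9 transcript by TaqMan qRT-PCR, housekeeping-normalized (ACTB/GAPDH/POLR2A). Gain or loss fitted vs DMSO baseline.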

Read-out in a further test: CYP2E1 (gene 1571)
In words: LTEA_HepaRG_CYP2E1: Life Technologies and Expression Analysis (LTEA) Assay for CYP2E1 using HepaRG (AID 2283485). The gist of the method: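 CYP2E1 transcript measured by Fluidigm qRT-PCR against three housekeeping genes in human HepaRG cells treated 48 h (top 100 uM, half-log steps, 0.5% DMSO vehicle). Gain or loss fitted relative to DMSO baseline.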

Read-out in a further test: CYP4A11 (gene 1579)
Nature of the test: LTEA_HepaRG_CYP4A11: Life Technologies and Expression Analysis (LTEA) Assay for CYP4A11 using HepaRG (AID 2283486). The gist of the method: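 Differentiated HepaRG cells, 48 h after plating, exposed in duplicate for 48 h to 8 half-log concentrations up to 100 uM in 0.5% DMSO in serum-free induction medium. CYP4A11 mRNA measured by TaqMan qRT-PCR, normalized to ACTB, GAPDH and POLR2A.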

Read-out in test [11]: DNA damage-inducible transcript 3 (DDIT3), DDIT3 (gene 1649)
In words: LTEA_HepaRG_DDIT3: Life Technologies and Expression Analysis (LTEA) Assay for DNA damage-inducible transcript 3 (DDIT3) using HepaRG (AID 2283488). The gist of the method: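 DDIT3 transcript was quantified by qRT-PCR with ACTB/GAPDH/POLR2A normalization after 48 h chemical treatment of differentiated HepaRG cells in 0.5% DMSO. Dosing was eight-point, half-log, top 100 uM, duplicate wells. Curves fitted bidirectionally versus DMSO.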

Read-out in test [12]: Pro-epidermal growth factor (Homo sapiens) (UniProt P01133)
Nature of the test: LTEA_HepaRG_EGF: Life Technologies and Expression Analysis (LTEA) Assay for Epidermal growth factor (EGF) using HepaRG (AID 2283489). In outline:
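HepaRG cells (~100,000/well, 48 h pre-culture) exposed in duplicate for 48 h in serum-free induction medium to 8 half-log concentrations up to 100 uM in 0.5% DMSO. EGF mRNA by qRT-PCR, normalized to ACTB/GAPDH/POLR2A; bidirectional fit versus DMSO.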

Read-out in test [13]: Early growth response protein 1 (EGR1) transcription factor, EGR1 (gene 1958)
In words: LTEA_HepaRG_EGR1: Life Technologies and Expression Analysis (LTEA) Assay for Early growth response protein 1 (EGR1) transcription factor using HepaRG (AID 2283490). In outline:
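HepaRG, 48 h exposure, 8-pt half-log series from 100 uM, 0.5% DMSO vehicle; EGR1 transcript by TaqMan qRT-PCR (Fluidigm array), housekeeping-normalized; bidirectional fit relative to DMSO baseline.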

Read-out in test [14]: Cytochrome P450 3A4 (Homo sapiens) (UniProt P08684)
In words: LTEA_HepaRG_CYP3A4: Life Technologies and Expression Analysis (LTEA) Assay for CYP3A4 using HepaRG (AID 2283487). In outline: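 HepaRG, 48 h exposure, 8-pt CRC from 100 uM (half-log), 0.5% DMSO, duplicates; serum-free induction medium. Readout: CYP3A4 mRNA, qRT-PCR, ACTB/GAPDH/POLR2A normalization. Bidirectional fit vs DMSO.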

The structures appear in SMILES notation. Active and inactive are the calls of the source. The calls were made as follows: active = hit-call score of the fitted dose curve at least 0.9, where 1 is the maximum; inactive = score below 0.9.

Caspase-3 (Homo sapiens), sequence (P42574 whole entry, looked up): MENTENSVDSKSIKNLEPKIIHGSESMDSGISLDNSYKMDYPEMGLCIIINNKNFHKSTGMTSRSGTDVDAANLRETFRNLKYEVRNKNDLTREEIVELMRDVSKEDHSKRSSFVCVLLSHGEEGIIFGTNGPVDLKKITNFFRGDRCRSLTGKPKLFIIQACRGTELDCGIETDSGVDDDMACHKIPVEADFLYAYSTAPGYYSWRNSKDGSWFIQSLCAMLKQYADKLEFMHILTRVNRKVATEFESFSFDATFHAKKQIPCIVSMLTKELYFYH
Apoptosis regulator Bcl-2 (Homo sapiens), sequence (P10415 whole entry, looked up): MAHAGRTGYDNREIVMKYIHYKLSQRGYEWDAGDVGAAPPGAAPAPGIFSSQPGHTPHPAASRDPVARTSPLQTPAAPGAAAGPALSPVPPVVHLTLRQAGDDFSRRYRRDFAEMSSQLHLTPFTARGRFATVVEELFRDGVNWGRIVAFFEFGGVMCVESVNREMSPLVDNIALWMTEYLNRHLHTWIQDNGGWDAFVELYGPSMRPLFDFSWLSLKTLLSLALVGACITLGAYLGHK
Cytochrome P450 2C19 (Homo sapiens), sequence (P33261 whole entry, looked up): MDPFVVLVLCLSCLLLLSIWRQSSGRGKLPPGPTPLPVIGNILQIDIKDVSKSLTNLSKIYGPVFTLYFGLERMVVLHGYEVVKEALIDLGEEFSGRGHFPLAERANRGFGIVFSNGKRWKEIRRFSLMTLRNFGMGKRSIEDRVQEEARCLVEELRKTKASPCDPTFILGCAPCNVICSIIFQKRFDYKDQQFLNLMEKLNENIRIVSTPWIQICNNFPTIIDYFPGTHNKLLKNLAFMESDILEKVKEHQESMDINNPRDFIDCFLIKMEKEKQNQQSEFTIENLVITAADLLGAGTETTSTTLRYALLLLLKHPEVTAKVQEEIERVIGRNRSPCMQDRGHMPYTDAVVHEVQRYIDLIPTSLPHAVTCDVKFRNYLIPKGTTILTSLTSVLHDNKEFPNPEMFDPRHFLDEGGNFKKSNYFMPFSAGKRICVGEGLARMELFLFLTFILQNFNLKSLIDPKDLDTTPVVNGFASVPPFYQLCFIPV
Cytochrome P450 3A4 (Homo sapiens), sequence (P08684 whole entry, looked up): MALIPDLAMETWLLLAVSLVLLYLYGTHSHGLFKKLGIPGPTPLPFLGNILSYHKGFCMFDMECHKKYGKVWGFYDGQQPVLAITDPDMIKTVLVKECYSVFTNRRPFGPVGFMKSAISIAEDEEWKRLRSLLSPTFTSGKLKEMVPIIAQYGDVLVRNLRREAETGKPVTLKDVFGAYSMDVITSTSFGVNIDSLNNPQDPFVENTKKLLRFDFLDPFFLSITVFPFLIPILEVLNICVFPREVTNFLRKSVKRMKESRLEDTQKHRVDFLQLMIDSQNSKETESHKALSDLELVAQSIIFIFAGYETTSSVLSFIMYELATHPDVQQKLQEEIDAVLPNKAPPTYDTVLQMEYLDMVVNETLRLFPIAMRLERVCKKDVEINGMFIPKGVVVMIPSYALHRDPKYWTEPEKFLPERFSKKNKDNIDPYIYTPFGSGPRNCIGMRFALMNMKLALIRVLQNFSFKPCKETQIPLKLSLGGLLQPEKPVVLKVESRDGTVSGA

What is called AC50 is the midpoint of the concentration-response curve, whichever way the signal moves. In the case of `CC1=C(/C=C/C(C)=C/C=C/C(C)=C/C(=O)O)C(C)(C)CCC1`, the result (in test [1]; with BCL2L11 (gene 10018); in test [3]; in [4]; in [5]; in the test with Caspase-3 (Homo sapiens)) was inactive. The result (in test [8]; with CYP2C8 (gene 1558); with CYP2C9 (gene 1559); in [11]; in test [13]) was inactive. In addition, the AC50 in [2] is 35.9 µM (active); in test [6], 12.8 µM (active); in test [7], 1.75 µM (active); in [9] it was 6.58 µM (active); in test [10], 27 µM (active); with CYP2E1 (gene 1571), 20.8 µM (active). The AC50 was 4.34 µM (active) with CYP4A11 (gene 1579) and 28 µM (active) in test [12].
`CCCCCCCC(=O)O`: the compound was called inactive (in test [1]; in test [2]; with BCL2L11 (gene 10018); in [3]; in [4]; in test [5]). The compound was called inactive (in test [6]; in test [7]; in [8]; in test [9]; in test [10]; with CYP2C8 (gene 1558)). For the same compound, the compound was called inactive (with CYP2C9 (gene 1559); with CYP2E1 (gene 1571); with CYP4A11 (gene 1579); in test [11]; in test [12]; in test [13]). The AC50 with Caspase-3 (Homo sapiens) was 12.5 µM (active).
Take `CC(C)(C)c1ccc(O)c(C(C)(C)C)c1`: the call (in test [1]; in [2]; with BCL2L11 (gene 10018); in test [3]; in [5]; with Caspase-3 (Homo sapiens)) was inactive. Further, the result (in [8]; in test [9]; in test [10]; with CYP2C8 (gene 1558); with CYP2C9 (gene 1559); in the test with CYP2E1 (gene 1571)) was inactive. The call (with CYP4A11 (gene 1579); in test [11]; in test [12]; in test [13]) was inactive. The AC50 was 123 nM (active) in test [4], 0.01 µM (active) in [6], 0.104 µM (active) in test [7] and 50 µM (active) in [14].
